RORgamma inh: qHTS for inhibitors of ROR gamma transcriptional activity | actives 5.4% (n = 310,000) | Drosophila S2 Gal4-RORgamma UAS-luciferase reporter, 20 h | AID 2551, 2010 | Potency, µM (top dose mostly 53.6 µM), most hits filed as inhibitors; note: nearly all actives have a fitted effect of over 60% in size
Target sequence (P51450 whole entry, looked up, the tested form may be a part): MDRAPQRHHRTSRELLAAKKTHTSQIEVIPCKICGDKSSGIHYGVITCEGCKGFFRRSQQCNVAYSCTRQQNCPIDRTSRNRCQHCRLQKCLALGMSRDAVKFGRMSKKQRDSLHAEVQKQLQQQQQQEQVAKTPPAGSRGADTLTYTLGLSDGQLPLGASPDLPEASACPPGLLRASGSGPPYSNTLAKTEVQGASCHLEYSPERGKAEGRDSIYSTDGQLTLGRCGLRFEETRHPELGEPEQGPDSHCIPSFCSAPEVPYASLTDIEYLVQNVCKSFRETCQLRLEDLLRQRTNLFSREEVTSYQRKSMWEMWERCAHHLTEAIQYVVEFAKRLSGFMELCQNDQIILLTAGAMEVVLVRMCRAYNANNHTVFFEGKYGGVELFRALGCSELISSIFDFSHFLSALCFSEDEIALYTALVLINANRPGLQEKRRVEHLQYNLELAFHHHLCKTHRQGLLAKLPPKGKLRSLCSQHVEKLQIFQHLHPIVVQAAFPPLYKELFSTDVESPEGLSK
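Using a luciferase readout, inhibitors were identified by reduced reporter activity in Drosophila cells coexpressing a copper-inducible Gal4–ROR gamma fusion and UAS-driven Photinus luciferase, incubated 20 hr after 700 uM copper sulfate.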
Gal4-VP16 FLuc: VP16 counterscreen qHTS for inhibitors of ROR gamma transcriptional activity | Drosophila S2 Gal4-VP16 UAS-luciferase, luminescence, 20 h | Potency, µM (titrated, usually from 53.6 µM), hits mostly inhibitors | actives 3.5% (n = 310,000);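 note: Gal4-VP16 expression switched on by copper sulfate through the metallothionein promoter; nearly all actives have a fitted effect of over 50% in size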
TDP1 cell noCPT: qHTS for Inhibitors of human tyrosyl-DNA phosphodiesterase 1 (TDP1): qHTS in cells in absence of CPT | DT40 Tdp1-/- hTDP1 cells, no CPT, ATP luminescence, 48 h | Potency, µM (series often up to 46.2 µM), hits mostly inhibitors | actives 15% (n = 420,000) | AID 686978, 2013; note: nearly all actives have a fitted effect of over 55% in size
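Growth of hTDP1-complemented DT40 Tdp1-knockout cells is measured by ATP luminescence after at least 48 hr compound exposure at 37 °C, with DMSO substituting for the 20 nM CPT used in the parallel screen.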
IL1B secr inh: qHTS for Inhibitors of Inflammasome Signaling: IL-1-beta AlphaLISA Primary Screen. THP-1 LPS/ATP IL-1B secretion, AlphaLISA, 16 h; active compounds read low. activity change, % at 57.5 µM. actives 4.7% (n = 360,000). AID 743279, 2014; in the data active = activity change below about -50%; inconclusive = mostly about -30% to -49%
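THP-1 cells pretreated 1 hr with compounds (up to 57.5 uM final), then stimulated with LPS (250 ng/mL final) plus ATP (1.25 mM final); secreted IL-1B measured by AlphaLISA after 16 hr, decreased signal indicating inhibition.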
LDHA block: qHTS assay for inhibitors of human lactate dehydrogenase | activity change, % (values are at about 110 or 230 µM) | purified LDHA, NADH/diaphorase-resazurin fluorescence; active compounds read low | AID 1347041, 2019 | L-lactate dehydrogenase A chain (Homo sapiens), P00338 | actives 0.15% (n = 480,000); in the data active = activity change below about -30%; inconclusive = mostly about -25% to -30%
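Remaining NADH was detected by diaphorase (0.133 mg/mL) converting 37 µM resazurin to fluorescent resorufin, read at 0 and 20 minutes. The preceding 5-minute room-temperature reaction used 2 nM LDHA, 0.2 mM sodium pyruvate and 0.06 mM NADH at pH 7.4.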
TDP1 cell CPT: qHTS for Inhibitors of human tyrosyl-DNA phosphodiesterase 1 (TDP1): qHTS in cells in presence of CPT; chicken DT40 Tdp1-/-;hTDP1 cells + 20 nM CPT, ATP luminescence, 48 h; Potency, µM (highest dose often 46.2 µM), hits mostly inhibitors; actives 12% (n = 420,000); AID 686979, 2013; note: nearly all actives have a fitted effect of over 55% in size
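Cell growth measured by CellTiter-Glo luminescence after a minimum 48 h, 37 C compound exposure with 20 nM CPT in Tdp1-knockout DT40 cells stably expressing hTDP1, seeded 400/well; qHTS titration format.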
A number is an active result; 0 = inactive; ? = inconclusive; - = no result given; [ ] = dose if it differs, or a comment. In the library only some 18% were active in any assay of this set; here they are far more common. Unless noted, calls come from the whole dose curve; as a rule, active = well fitted curve in the direction sought with a large enough effect; inconclusive = small, poorly fitted or top-dose-only effect, or another doubt; inactive = no such curve, though single readings can be large; an effect the other way counts as inactive or inconclusive.

SMILES	RORgamma inh	Gal4-VP16 FLuc	TDP1 cell noCPT	IL1B secr inh	LDHA block	TDP1 cell CPT
Cc1ccc2c(c1)N(C(=O)CCC(=O)NC1CCN(Cc3ccccc3)CC1)CC(C)O2 (stereo not drawn)	0	0	?	0	0	21µM
Cc1ccc(C)c(N2CCN(S(=O)(=O)c3ccc4c(c3)CCCN4C(=O)C3CCC3)CC2)c1	-	-	18µM	-	0	16µM
CCOc1ccc(C(=O)Nc2ccc(-c3cc4ccccc4oc3=O)c(C)c2)cc1[N+](=O)[O-]	0	0	12µM	0	0	13µM
CCCn1c(SCC(=O)NCc2ccc(C)cc2)n[nH]c1=O	0	0	0	0	0	0
CC(=O)c1cc(-c2ccc(F)cc2)n(CCC(=O)Nc2cc(C)[nH]n2)c1C	0	0	0	0	0	0
O=C(Nc1ccncc1)Nc1ccc(Br)cc1Cl	0	0	?	-94	0	21µM
CCc1nc2c(OCCC3CCCCC3)cccn2c1N(C)C(=O)CC(C)C	-	-	10µM	?	0	21µM
COC(=O)c1ccc(-c2csc(NC(=O)c3ccc(S(=O)(=O)N4CCc5ccccc5C4)cc3)n2)cc1	0	0	5.8µM	0	0	7.3µM
O=C1C(=Cc2cccc(O)c2O)SC(=S)N1CCCN1CCOCC1	-	-	14.6µM	0	0	13µM
Cc1cc(C(=O)C(C)Sc2cccc[n+]2[O-])c(C)n1-c1ccc(Cl)cc1 (stereo not drawn)	?	0	2.91µM	-101.0	0	2.91µM
COc1cccc(/C=C2\Oc3cc(OC(=O)C(C)(C)C)ccc3C2=O)c1OC	-	-	-	-	0	-
N#Cc1cccc(COC(=O)c2c[nH]c3ccccc23)c1	-	-	-	-	0	-
Cc1[nH]c2ccc(-c3nnc(SCC(=O)c4ccccc4F)o3)cc2c1C	0	0	18.4µM	0	0	0
CC(=O)Nc1ccc2c(c1)OCO2	0	0	0	0	0	0
O=C(/C=C/c1ccc(OCc2ccccc2)cc1)c1ccc(N2CCOCC2)cc1	-	-	-	-	0	-
COc1ccccc1Nc1sc(C(=O)c2ccc(C)cc2C)c(N)c1S(=O)(=O)c1ccccc1	-	-	-	-	0	-
CCN(CC)CCCN(Cc1cc2cc(OC)ccc2[nH]c1=O)C(=O)Nc1ccc(F)cc1	0	0	21µM	-51	0	16µM
COc1ccccc1Oc1ccc(-c2cnc3ccccc3n2)cc1[N+](=O)[O-]	?	0	7.3µM	0	0	23µM
O=C(Cn1ccc2ccc(F)cc21)Nc1nnc(C2CCCCC2)s1	-	-	-	-	0	-
N#CC1=C(N)Oc2cc(O)c(Cl)cc2C1c1ccccc1F (stereo not drawn)	0	0	?	0	0	?
CCN(CC)C(=O)CSCc1cnn(-c2ccccc2)c1-n1cccc1	0	0	16.4µM	0	0	?
Cn1c(=O)c2c(ncn2CC(COCc2ccc(F)cc2)OCc2ccc(F)cc2)n(C)c1=O (stereo not drawn)	-	-	-	-	0	-
NS(=O)(=O)c1ccc(CCNc2nn3c(-c4cccc(OC(F)(F)F)c4)cnc3s2)cc1	-	-	13µM	-84	0	12µM
COc1cc(C(=O)NNC(=S)NC(=O)c2ccc(Cl)cc2)cc(OC)c1OC	?	?	23.1µM	0	0	?
Oc1ccc2c(c1)C1CCCC1(N1CCOCC1)O2 (stereo not drawn)	0[0.365 µM]	-	?	0	0	23µM
SMILES	RORgamma inh	Gal4-VP16 FLuc	TDP1 cell noCPT	IL1B secr inh	LDHA block	TDP1 cell CPT
CCCC(=O)Nc1nc2ccc(CCC(=O)N3CCN(c4ccccc4F)CC3)cc2s1	-	-	-	-	0	-
Cc1ccc(CNc2oc(-c3ccccc3C)nc2C#N)cc1	-	-	-	-	0	-
O=C1/C(=C/c2cccnc2)SC(=S)N1Cc1ccco1	-	-	20.6µM	-97.0	0	23.1µM
COc1cc(Nc2nc3ccccc3nc2C(=O)OCC(C)C)cc(OC)c1	-	-	-	-	0	-
COc1ccc(-n2c(SCc3ccc([N+](=O)[O-])cc3)nnc2-c2ccc(C)cc2)cc1	0	4.5µM	?	-50	0	?
COc1cc(NC(=O)c2ccccc2Cl)c(OC)cc1NC(=O)CN1CCOCC1	0	0	?	-73.6	0	?
CNC(=O)c1cccc(CNC(=O)C(C)(C)NC(=O)OC(C)(C)C)c1	-	-	-	-	0	-
Cc1cc(C(=O)CN2C(=O)CN(C)C2=O)c(C)n1-c1cccc(S(=O)(=O)N2CCOCC2)c1	0	0	4.6µM	0	0	0
CCc1nc2ccc(C(=O)NCCc3c[nH]c4ccccc34)cn2c1N(C=O)CCC(C)C	-	-	16µM	?	0	21µM
O=C(c1ccc(-c2ccc([N+](=O)[O-])cc2)o1)N1CCN(S(=O)(=O)c2cccs2)CC1	-	-	3.66µM	0	0	16.4µM
C(=N\Nc1ncnc2sc3c(c12)CCC3)/c1cccs1	2.51µM	5.01µM	-	-	-	-
C[N+]1(C)CC2CCC(Cl)=C(Cl)C2C1 (stereo not drawn)	-	-	-	-	0	-
O=C(Cn1ccc2ccc(Cl)cc21)Nc1ccc(O)cc1	-	-	-	-	0	-
O=C1CSc2ccc(C(=O)OCc3nc(-c4ccccc4)no3)cc2N1	-	-	-	-	0	-
C=C(C)Cn1c(SCC(=O)c2ccccc2)nc2sc3c(c2c1=O)CCCC3	-	-	?	-	0	0
O=C1c2ccccc2S(=O)(=O)N1Cc1nc2ccccc2s1	3.16µM	3.98µM	0	0	0	0
Cc1ccc(C(=O)NCC(c2ccc3c(c2)OCO3)N2CCN(c3ccc(F)cc3)CC2)cc1 (stereo not drawn)	-	-	1.46µM	-	0	2.91µM
CCc1ccc(-c2cc(C(=O)Nc3cccnc3)c3ccccc3n2)cc1	-	-	-	-	0	-
COc1ccc(N/N=C(/C(N)=O)C2=NC(C)(C)Cc3ccccc32)cc1	?	0	16.4µM	0	0	16.4µM
Cc1ccccc1NC(=O)C(Cl)=C(Cl)Cl	0	0[10 µM]	23.1µM	-97.0	0	20.6µM
CC(O)(COc1ccccc1)c1ccc2c(c1)CN(Cc1cccc3cccnc13)CCO2 (stereo not drawn)	-	-	?	-	-	0[9.04 µM]
CC(Sc1nc2ccccc2o1)c1nc2ccccc2c(=O)[nH]1 (stereo not drawn)	-	-	-	-	0	-

Source: PubChem
